# From PubChem BioAssay (NCATS)
# Where “and” joins values, the source holds several entries; their conditions need not be identical. Equal values may be shown once. Records with an inconclusive call do not appear. A call without a number means that no potency is given here. More than one record can exist for a structure, and the calls need not agree. Calls of active or inactive are those of the source. Unless noted, calls come from the whole dose curve; as a rule, active = well fitted curve in the direction sought with a large enough effect; inconclusive = small, poorly fitted or top-dose-only effect, or another doubt; inactive = no such curve, though single readings can be large; an effect the other way counts as inactive or inconclusive.
# Biological target: Mitogen-activated protein kinase 10 (Mus musculus) (UniProt Q61831)
# Assay: JNK3 AlphaScreen Assay (AID 530; active = well fitted curve in either direction with a large enough effect, not every such curve was filed as active;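 note: kinase came from lysate of stimulated human HepG2 cells; signal reports phosphorylation of biotinylated GST-cJun 1-79 at Ser73 with 10 µM ATP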)
# Details: JNK3 lysate, c-Jun phosphorylation; series mostly up to 57.1 µM
# Outline: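 Biotinylated GST-cJun(1-79) served as substrate for JNK3 in HepG2 lysates stimulated with IL-1beta and TNF-alpha. ATP was 10 uM final, pH 7.6. Ser73 phosphorylation was quantified by AlphaScreen (680 nm excitation).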
row,Compound,Potency
1,O=C(c1cccc(F)c1)N1CCC[C@@]2(CCN(C(c3ccccc3)c3ccccc3)C2)C1,inactive
2,COc1ccccc1CNc1ncnc2ccc(-c3cccnc3)cc12,inactive
3,Cc1ccccc1-c1ccc2ncnc(N(C)Cc3ccco3)c2c1,inactive
4,COc1ccc(-c2nc3cnc(Nc4cccc(OC)c4)nc3n(CCC#N)c2=O)cc1,inactive
5,CN(Cc1ccco1)c1nc(-c2ccccc2Cl)nc2ccccc12,inactive
6,COc1cccc(-c2nc(Nc3ccncc3)c3ccccc3n2)c1,inactive
7,COc1cccc(-c2cncnc2NCc2ccc(OC)cc2OC)c1,inactive

# Biological target: 3',5'-cyclic-AMP phosphodiesterase 4B (Homo sapiens) (UniProt Q07343)
# Assay: qHTS Assay for Inhibitors of PDE-IV (AID 607; active = well fitted activation curve with a large enough effect in the main read-out, with a control signal flat, not every such curve was filed as active)
# Details: HEK293 ACTOne CNG channel cells, membrane potential fluorescence; series mostly up to 22.9 µM
# Outline: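 Cell-based read-out of cAMP via a modified cyclic nucleotide-gated channel and membrane potential dye (535/590 nm) in HEK293 cells expressing PDE4 endogenously. Compounds tested up to 22.9 uM final; 100 uM RO 20-1724 reference.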
# Chain of 3',5'-cyclic-AMP phosphodiesterase 4B (Homo sapiens) (Q07343 whole entry, looked up): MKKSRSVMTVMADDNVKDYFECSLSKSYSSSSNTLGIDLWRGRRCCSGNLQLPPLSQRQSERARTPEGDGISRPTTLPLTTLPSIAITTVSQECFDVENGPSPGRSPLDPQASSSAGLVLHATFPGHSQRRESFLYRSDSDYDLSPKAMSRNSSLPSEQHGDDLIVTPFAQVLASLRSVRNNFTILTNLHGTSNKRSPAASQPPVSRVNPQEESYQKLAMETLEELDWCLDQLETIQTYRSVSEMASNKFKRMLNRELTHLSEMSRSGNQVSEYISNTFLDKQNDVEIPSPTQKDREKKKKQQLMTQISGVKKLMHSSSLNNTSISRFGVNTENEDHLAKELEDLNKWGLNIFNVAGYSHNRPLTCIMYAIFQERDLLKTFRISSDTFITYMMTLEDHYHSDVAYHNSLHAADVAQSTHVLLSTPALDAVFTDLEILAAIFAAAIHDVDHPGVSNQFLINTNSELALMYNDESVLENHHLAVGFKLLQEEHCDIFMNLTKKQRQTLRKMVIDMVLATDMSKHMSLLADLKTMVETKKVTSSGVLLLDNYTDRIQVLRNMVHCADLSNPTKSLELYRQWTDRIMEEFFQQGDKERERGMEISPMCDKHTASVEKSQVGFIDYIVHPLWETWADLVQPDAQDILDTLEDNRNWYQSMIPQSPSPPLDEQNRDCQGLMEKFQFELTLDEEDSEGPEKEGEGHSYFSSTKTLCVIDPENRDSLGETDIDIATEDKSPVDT
row,Compound,Potency
1,COc1c(-c2ccc(O)c(O)c2)oc2cc(O)cc(O)c2c1=O,inactive
2,O=C(c1cccc(F)c1)N1CCC[C@@]2(CCN(C(c3ccccc3)c3ccccc3)C2)C1,inactive
3,Nc1nc2n[nH]nc2c(=O)[nH]1,inactive
4,COc1ccc(-c2nc3cnc(Nc4cccc(OC)c4)nc3n(CCC#N)c2=O)cc1,inactive
5,COc1cccc(-c2nc(Nc3ccncc3)c3ccccc3n2)c1,inactive

# Biological target: Cytochrome P450 3A4 (Homo sapiens) (UniProt P08684)
# Assay: qHTS Assay for Inhibitors and Substrates of Cytochrome P450 3A4 (AID 884); note: nearly all actives have a fitted effect of over 50% in size; note: potency is the fitted concentration of half-maximal effect
# Details: recombinant CYP3A4, Luciferin-PPXE luminescence; series mostly up to 57.1 µM
# Outline: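 Luminescent readout of luciferin produced by CYP3A4 (20 nM) dealkylation of Luciferin-PPXE, 25 uM (its KM). NADPH-driven reaction ran 60 min at RT after 10 min compound preincubation; data scaled to 57 uM ketoconazole as 100% inhibition.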
# Chain of Cytochrome P450 3A4 (Homo sapiens) (P08684 whole entry, looked up): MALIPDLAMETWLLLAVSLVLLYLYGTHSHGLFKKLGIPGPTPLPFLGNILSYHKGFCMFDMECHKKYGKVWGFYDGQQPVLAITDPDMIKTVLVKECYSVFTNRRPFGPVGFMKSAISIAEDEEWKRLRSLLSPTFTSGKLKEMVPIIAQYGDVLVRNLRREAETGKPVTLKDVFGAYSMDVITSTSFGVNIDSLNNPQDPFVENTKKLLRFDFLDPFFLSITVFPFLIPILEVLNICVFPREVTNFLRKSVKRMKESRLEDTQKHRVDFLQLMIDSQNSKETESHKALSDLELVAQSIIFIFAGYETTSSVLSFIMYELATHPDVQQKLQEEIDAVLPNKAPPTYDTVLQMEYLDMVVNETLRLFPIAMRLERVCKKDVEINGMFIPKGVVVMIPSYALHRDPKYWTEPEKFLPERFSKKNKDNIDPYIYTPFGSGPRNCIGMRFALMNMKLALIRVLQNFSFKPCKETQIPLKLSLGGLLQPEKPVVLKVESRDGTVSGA
row,Compound,Potency
1,COc1ccc(C(=O)O)c(O)c1OC,inactive
2,O=C(c1cccc(F)c1)N1CCC[C@@]2(CCN(C(c3ccccc3)c3ccccc3)C2)C1,3.98 µM (active)
3,COC(=O)CCCOc1ccc(Cl)cc1Cl,inactive
4,CC(=O)OC1CC2C(C)(C)CCC(=O)[C@@]2(C)C2CC[C@@]3(C)C(c4ccoc4)OC(=O)C4OC43[C@]12C (some centres undefined),inactive
5,O=c1cc(-c2ccc(O)c(O)c2)oc2cc(OC3OC(CO)C(O)C(O)C3O)cc(O)c12 (centres undefined),inactive
6,C=CC(C1=CC(=O)C(OC)=CC1=O)c1ccccc1 (centres undefined),20 µM (active)
7,COc1ccc(-c2cc(=O)c3c(OC)c(OC)c(OC)c(OC)c3o2)cc1,12.6 µM (active)
8,COc1ccccc1CNc1ncnc2ccc(-c3cccnc3)cc12,2 µM (active)
9,O=c1c(-c2ccccc2)coc2cc(O)cc(O)c12,20 µM (active)
10,COC(=O)c1c(OC)cc2c(c1C)Oc1c(Cl)c(OC(C)=O)c(Cl)c(C)c1C(=O)O2,15.8 µM (active)
11,COc1ccc(-c2nc3cnc(Nc4cccc(OC)c4)nc3n(CCC#N)c2=O)cc1,3.98 µM (active)
12,CC1=CC2C(CC1=O)C(C)=CCC2C(C)C (centres undefined),inactive
13,CC1(C)C=CC(=O)[C@]2(C)C1CC(=O)[C@]1(C)C2CC[C@@]2(C)C(c3ccoc3)OC(=O)C3OC321 (some centres undefined),2 µM (active)
14,COc1ccc2c(c1)[C@@]1(C)CCC[C@](C)(CO)C1CC2 (some centres undefined),10 µM (active)
15,COC(=O)c1c(OC)cc2c(c1C)Oc1c(Cl)c(O)c(Cl)c(C)c1C(=O)O2,1.58 µM (active)
16,COc1ccc2c(c1)OC/C(=C/c1ccc(O)c(O)c1)C2=O,31.6 µM (active)
17,CC(=O)OC1CC[C@]2(C)C(CC(OC(C)=O)[C@@]3(C)C4=CC(=O)OC(c5ccoc5)[C@]4(C)CCC23)C1(C)C (some centres undefined),inactive and 2.51 µM (active)
18,COc1cccc(-c2nc(Nc3ccncc3)c3ccccc3n2)c1,2.51 µM (active)
19,COc1cccc(-c2cncnc2NCc2ccc(OC)cc2OC)c1,0.501 µM (active)
20,N[C@H](C(=O)O)C(O)C(O)C(O)CO (some centres undefined),inactive

# Biological target: Cytochrome P450 3A4 (Homo sapiens) (UniProt P08684)
# Assay: qHTS Assay for Activators of Cytochrome P450 3A4 (AID 885); note: nearly all actives have a fitted effect of over 65% in size; note: potency is the fitted concentration of half-maximal effect
# Details: recombinant CYP3A4, Luciferin-PPXE luminescence, 60 min; series mostly up to 57.1 µM
# Outline: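 Luminescent readout of luciferin formed from 25 uM Luciferin-PPXE (KM level) by 20 nM CYP3A4 in 200 mM KPO4, with 60 min NADPH-driven reaction at room temperature after 10 min compound exposure. Ketoconazole (57 uM) defined 100% inhibition.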
row,Compound,Potency
1,CCOC(=O)c1c(C)cc(OC)cc1O,inactive
2,O=C(c1cccc(F)c1)N1CCC[C@@]2(CCN(C(c3ccccc3)c3ccccc3)C2)C1,inactive
3,CC(=O)Oc1ccc2c(c1C(C)C)CCC1C(C)(C)CCC[C@@]21C (some centres undefined),inactive
4,C=CC(C1=CC(=O)C(OC)=CC1=O)c1ccccc1 (centres undefined),inactive
5,COc1ccc(-c2cc(=O)c3c(OC)c(OC)c(OC)c(OC)c3o2)cc1,inactive
6,COc1ccccc1CNc1ncnc2ccc(-c3cccnc3)cc12,inactive
7,CC1(C)C(O)CC[C@]2(C)C1CC[C@@]1(C)C2C(=O)C=C2[C@@H]3C[C@@](C)(C(=O)O)CC[C@@]3(C)CCC21C (some centres undefined),inactive
8,O=c1c(-c2ccccc2)coc2cc(O)cc(O)c12,inactive
9,COC(=O)c1c(OC)cc2c(c1C)Oc1c(Cl)c(OC(C)=O)c(Cl)c(C)c1C(=O)O2,inactive
10,COc1ccc2c(c1)OCc1c-2oc2cc(OC)ccc12,inactive
11,O=c1c(O)c(-c2ccc(O)c(O)c2)oc2c(OC3OC(CO)C(O)C(O)C3O)c(O)cc(O)c12 (centres undefined),inactive
12,CN(Cc1ccco1)c1nc(-c2cccc(C#N)c2)nc2ccccc12,inactive
13,COc1ccc(-c2nc3cnc(Nc4cccc(OC)c4)nc3n(CCC#N)c2=O)cc1,inactive
14,CC1(C)C=CC(=O)[C@]2(C)C1CC(=O)[C@]1(C)C2CC[C@@]2(C)C(c3ccoc3)OC(=O)C3OC321 (some centres undefined),inactive
15,COc1ccc2c(c1)[C@@]1(C)CCC[C@](C)(CO)C1CC2 (some centres undefined),inactive
16,COc1ccc2c(c1)OCC(Cc1ccc(OC)c(OC(C)=O)c1)C2=O (centres undefined),inactive
17,CC(=O)OC1CCC23CC1(C)CCC2C(C)(C)CC3OC(C)=O (centres undefined),inactive
18,C#C[C@]1(OC(C)=O)CCC2C3CCC4=CC(=O)CCC4C3CC[C@]21C (some centres undefined),inactive
19,COC(=O)c1c(OC)cc2c(c1C)Oc1c(Cl)c(O)c(Cl)c(C)c1C(=O)O2,inactive
20,O=C1CC[C@@]23/C=C/C(=O)NCCCCNCCCNC(=O)/C=C/c4ccc(c2c4)OC3C1 (some centres undefined),inactive
21,O=C(O)c1cc(O)c2c(c1)C(=O)c1cc(O)cc(O)c1C2=O,inactive
22,COc1ccc2c(c1)OC/C(=C/c1ccc(O)c(O)c1)C2=O,inactive
23,CC(=O)OC1CC[C@]2(C)C(CC(OC(C)=O)[C@@]3(C)C4=CC(=O)OC(c5ccoc5)[C@]4(C)CCC23)C1(C)C (some centres undefined),6.31 µM (active) and inactive
24,COc1cccc(-c2nc(Nc3ccncc3)c3ccccc3n2)c1,inactive
25,COc1cccc(-c2cncnc2NCc2ccc(OC)cc2OC)c1,inactive
26,COc1cc(-c2coc3cc(OCc4ccccc4)c(OC)c(O)c3c2=O)cc(O)c1OC,inactive
27,COc1cc(C/C=C/c2ccccc2)c(OC)cc1O,inactive
